The list is not random: actives were taken first. Their share in the collection is about 7.9%.
FMDV antiviral: High Throughput Screening for Foot and Mouth Disease Virus Antivirals; FMDV antiviral cell-based qHTS; Potency, µM (highest dose often 57.9 µM), usual class: inhibitors; 410,000 tested, 1.2% active; calls by dose curve; tested in HEK293T cells; further: read-out not given here; nearly all actives have a fitted effect of over 45% in size
HCMV antiviral: qHTS Assay for inhibitors of the human cytomegalovirus (HCMV) | 410,000 tested, 4.5% active | AID 1259415, 2018 | activity change, negative = inhibition, % at 57.5 µM | HFF cells, HCMV-luciferase reporter, 72 h; active compounds read low; in the data active means activity change below about -60%; inconclusive means no clear call, values can overlap the other calls; inactive means above about -39%
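Steps: HFFs plated, 16 h 37C; compounds added; HCMV-luciferase added to MOI 1 PFU/cell; 72 h 37C; OneGlo reagent, 5 min room temperature; luminescence read, normalized to controls.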
HCV inhibitor: qHTS Assay for Inhibitors of Hepatitis C Virus (HCV); 340,000 tested, 3.4% active; Potency, µM (highest dose often 41.8 µM), most hits filed as inhibitors; Huh7.5.1 HCVcc-Cre infection, luciferase reporter, 44 h; active means well fitted inhibition curve with a large enough effect; inconclusive means small, poorly fitted or top-dose-only effect, or another doubt; inactive means no such curve, though single readings can be large or run the other way
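Antiviral activity was scored by luciferase reporter output from cells infected with HCVcc-Cre (~0.5 moi) in presence of compound, 44 h infection period, cells seeded 1,000/well 4 h prior.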
MARV entry inh: qHTS for inhibitors of binding or entry into cells for Marburg Virus; Marburg virus pseudotyped entry inhibition, cell reporter; Potency, µM (series often up to 37.8 µM), usual class: inhibitors; 300,000 tested, 1.8% active; AID 540276, 2011; calls by dose curve; tested in HEK293 cells
LASV entry inh: qHTS for Inhibitors of binding or entry into cells for Lassa Virus; Lassa virus pseudotype entry inhibition, cell reporter; Potency, µM (titrated, usually from 37.9 µM), most hits filed as inhibitors; 300,000 tested, 1.2% active; AID 540256, 2011; calls by dose curve; tested in HEK293 cells; further: nearly all actives have a fitted effect of over 50% in size
Of the large screens only hits and unclear results are named; the others gave an inactive call; ! = not confirmed by another sample.

CSc1ccc(CCNC(=O)CN2C(=O)c3cccnc3Oc3ccc(C)cc32)cc1	FMDV antiviral inconclusive, HCMV antiviral active!, HCV inhibitor inconclusive, LASV entry inh inconclusive
CC(=O)OC[C@H]1O[C@@H](ON=C2C[C@@H](O)[C@@H](O)[C@@H]3[C@H]4C(=O)N(Cc5ccccc5)C(=O)[C@@H]4CC[C@@H]23)[C@H](OC(C)=O)[C@@H](OC(C)=O)[C@H]1OC(C)=O	LASV entry inh inconclusive (no result: FMDV antiviral, HCMV antiviral, HCV inhibitor)
Cc1nn(-c2ccccc2)c(C)c1/C=N/n1c(-c2ccccc2Br)n[nH]c1=S	MARV entry inh inconclusive, LASV entry inh 13µM
CCOc1ccc(/C=N/NC(=O)Cc2ccccc2)cc1CN1CC2CC(C1)c1cccc(=O)n1C2 (configuration not stated)	HCV inhibitor 7.9µM (no result: LASV entry inh)
CC(C)N1CCN(c2ccc(OC[C@H]3CO[C@](Cn4cncn4)(c4ccc(Cl)cc4Cl)O3)cc2)CC1	HCMV antiviral -98.7, HCV inhibitor inconclusive (no result: MARV entry inh, LASV entry inh)
O=c1c2ccccc2sc2c(CO)ccc(NCCN3CCCCC3)c12	FMDV antiviral inconclusive, HCMV antiviral -97.9, HCV inhibitor inconclusive, MARV entry inh inconclusive, LASV entry inh inconclusive
CC1(C(=O)NS(=O)(=O)c2cccc(C#N)c2)CCN1C(=O)CC1CCCC1 (configuration not stated)	none (no result: HCV inhibitor, MARV entry inh, LASV entry inh)
COc1ccc(C)c2sc(N(CCN(C)C)C(=O)/C=C/c3cccs3)nc12	HCMV antiviral inconclusive, HCV inhibitor 14µM (no result: MARV entry inh, LASV entry inh)
CCCCCNC(=O)c1cc(S(=O)(=O)N2CCCCC2)ccc1F	HCMV antiviral -105
O=C(CSCc1ccccc1)N1CCN(c2ccc(F)cc2)CC1	none (no result: FMDV antiviral)
Cc1cc(C)c2nc(NC(=O)c3ccc(S(=O)(=O)N4CCC(C)CC4)cc3)sc2c1	none (no result: HCV inhibitor, MARV entry inh)
CCOC(=O)[C@]12Cc3cc(OC)ccc3[C@H]1N(Cc1ccccc1)C(=O)c1cc(F)c(F)cc12	none (no result: MARV entry inh, LASV entry inh)
O=C(Nc1ccc2nc(-c3ccco3)c(-c3ccco3)nc2c1)NC1CC1	HCV inhibitor inconclusive (no result: HCMV antiviral)
C[C@H]1CC[C@H]2C(=O)N(Cc3ccccc3)C[C@@H](O)CN2[C@H]1c1cccc(Br)c1	LASV entry inh inconclusive (no result: FMDV antiviral, HCMV antiviral, HCV inhibitor)
O=C(C1CCCN(Cc2ccc(Br)cc2)C1)N1CCCCC1 (configuration not stated)	FMDV antiviral inconclusive, HCMV antiviral inconclusive, HCV inhibitor 11µM (no result: MARV entry inh, LASV entry inh)
COc1cccc(CO[C@H]2C=C[C@@H](c3ccccc3)O[C@H]2COC(C)=O)c1	none (no result: FMDV antiviral, HCMV antiviral, HCV inhibitor, LASV entry inh)
O=C(c1ccco1)N1CCCC(N2CCN(c3cccc(C(F)(F)F)c3)CC2)C1 (configuration not stated)	HCV inhibitor 22µM, LASV entry inh inconclusive
CC(C)NCC(O)Cn1c2c(c3ccccc31)CCc1c-2cnn1-c1ccccc1 (configuration not stated)	FMDV antiviral inconclusive, HCMV antiviral -103.5, HCV inhibitor inconclusive, MARV entry inh inconclusive, LASV entry inh 7.08µM
CNc1oc(-c2ccc(F)cc2)nc1S(=O)(=O)c1ccccc1	HCMV antiviral inconclusive
CC(=O)c1cccc(NC(=O)C2CCCN(c3nnc(-n4cccc4)s3)C2)c1 (configuration not stated)	HCMV antiviral -103 (no result: HCV inhibitor, MARV entry inh)
CC(C)c1ccc(C2c3c(-c4ccccc4O)n[nH]c3C(=O)N2Cc2ccncc2)cc1 (configuration not stated)	HCMV antiviral -79, MARV entry inh inconclusive, LASV entry inh inconclusive (no result: HCV inhibitor)
COc1ccc(S(=O)(=O)NCC(c2ccco2)S(=O)(=O)c2cccs2)cc1F (configuration not stated)	HCMV antiviral inconclusive (no result: HCV inhibitor, MARV entry inh)
COCCN(C(=O)CCl)C(C(=O)NC1CCCCC1)c1ccccc1C (configuration not stated)	FMDV antiviral 20µM, HCMV antiviral -98, HCV inhibitor inconclusive, MARV entry inh 8.9µM, LASV entry inh inconclusive
CC(C)c1c(C(=O)NCc2ccccn2)cnn1-c1nccc(-c2ccccc2F)n1	none (no result: HCMV antiviral, HCV inhibitor, MARV entry inh, LASV entry inh)
CN(c1ccccc1)S(=O)(=O)c1ccc(NC(=O)c2ccc(F)cc2)cc1	FMDV antiviral inconclusive, HCV inhibitor inconclusive, MARV entry inh 18µM, LASV entry inh inconclusive
O=[N+]([O-])c1cc(C(F)(F)F)cc([N+](=O)[O-])c1N1CCN(S(=O)(=O)c2ccccc2)CC1	FMDV antiviral inconclusive, HCV inhibitor inconclusive
N#C/C(C(N)=O)=c1/ccc2c(c1)N1C3=C(CCCC3)CC3CCCCC31N=2 (configuration not stated)	FMDV antiviral inconclusive, HCMV antiviral -68.3
CCNC(=O)C1CCCN(C(=O)c2ccc3c(c2)OCO3)CC1 (configuration not stated)	none (no result: HCV inhibitor, MARV entry inh, LASV entry inh)
Cc1c(CCCl)c(Cl)n2c(nc3ccccc32)c1C#N	FMDV antiviral 3.55µM, HCMV antiviral -98.7, HCV inhibitor inconclusive, MARV entry inh 5.01µM, LASV entry inh 11.2µM
COC(=O)c1cc(NC(=O)Cn2nc(-c3ccc(C)c(C)c3)ccc2=O)cc(C(=O)OC)c1	none (no result: HCV inhibitor)
O=C(CSc1ccc(Cl)cc1)Nc1cc(-c2nc3ncccc3o2)ccc1Cl	none (no result: FMDV antiviral, MARV entry inh, LASV entry inh)

Source: PubChem BioAssay (National Center for Advancing Translational Sciences (NCATS))
